From PubChem
KB-3-1 tox = KB-3-1 parental cell cytotoxicity | Potency, µM (top dose mostly 46.1 µM), most hits filed as cytotoxic | KB-3-1 viability, CellTiter-Glo ATP luminescence, 72 h | hit rate 1.4% among 400,000; also: potency is read from the fitted curve at half-maximal effect; nearly all actives have a fitted effect of over 60% in size
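Cells are dispensed, compounds pinned in, plates held at 37 °C for 72 h, then CellTiter-Glo is added and luminescence read after 10 minutes. Cell line: parental KB-3-1 in phenol-red-free DMEM, 10% FBS.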
HT1080NT lethal = kills 2HG-producing HT-1080-NT fibrosarcoma cells; HT-1080-NT fibrosarcoma viability, CellTiter-Glo ATP luminescence, 48 h; Potency, µM (highest dose often 46.1 µM), without a hit: top-dose activity, negative = less viability, actives largely listed as cytotoxic; hit rate 1.6% among 360,000;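 also: NT is the 2HG producing partner of a matched IDH1 knockdown line; potency is read from the fitted curve at half-maximal effect; 0% = DMSO-treated cells and -100% = media-only wells without cells; nearly all actives have a fitted effect of over 55% in size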
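Fibrosarcoma NT cells, 750 per well in 5% FBS RPMI, were exposed to compound for 48 hours. Viability: CellTiter-Glo luminescence.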
IL1B secr inh = inhibitors of inflammasome signaling (IL-1 beta secretion); THP-1 LPS/ATP IL-1B secretion, AlphaLISA, 16 h; hits give low values; activity change, % at 57.5 µM; hit rate 4.7% among 360,000; AID 743279; in the data active = activity change below about -50%; inconclusive = mostly about -30% to -49%
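THP-1 cells pretreated 1 hr with compounds (up to 57.5 uM final), then stimulated with LPS (250 ng/mL final) plus ATP (1.25 mM final); secreted IL-1B measured by AlphaLISA after 16 hr, decreased signal indicating inhibition.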
KB-V1 MDR tox = KB-V1 MDR subline cytotoxicity | KB-V1 MDR cells viability, CellTiter-Glo, 72 h | AID 1347076 | Potency, µM (titrated, usually from 46.1 µM), usual class: cytotoxic | hit rate 3.4% among 400,000; also: potency is read from the fitted curve at half-maximal effect; nearly all actives have a fitted effect of over 60% in size
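KB-V1 MDR subline cells in DMEM (phenol-red free, 10% FBS) exposed to compounds in qHTS concentration series for 72 h at 37 degrees C. Viability read by CellTiter-Glo luminescence; concentration-effect curves fitted after normalization and correction.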
HT1080 IDH1KD tx = kills HT-1080 cells with IDH1 knockdown; HT-1080 IDH1 knockdown viability, ATP luminescence, 48 h; Potency, µM (series often up to 46.1 µM), for the others: top-dose activity, negative = toxicity, actives largely listed as cytotoxic; hit rate 2% among 360,000;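 also: potency is read from the fitted curve at half-maximal effect; 0% = DMSO wells and -100% = cell-free medium wells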
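IDH1KD HT-1080 cells, 750/well, RPMI + 5% FBS; compound pinned after 2 h settling; 48 h, 37 °C; CellTiter-Glo luminescence; % activity normalised to DMSO and no-cell wells; curves fitted, classed by r2 and efficacy.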
* hit, by the source's call. Rows were chosen to be rich in hits. Some 8.8% of all compounds tested hit in one or more screens of this group. Unless noted, calls follow the shape of the dose curve; as a rule, active = well fitted curve in the direction sought with a large enough effect; inconclusive = small, poorly fitted or top-dose-only effect, or another doubt; inactive = no such curve, though single readings can be large; an effect the other way counts as inactive or inconclusive. Unless noted, % is scaled to controls: 0 for no effect and ±100 for the full control effect.

How did O=C(/C=C/c1cccc(Cl)c1)Nc1cccc([S+](=O)([O-])Nc2ccccc2F)c1 do in these assays?
KB-3-1 tox: inactive; KB-V1 MDR tox: inactive

What do the screens show for `N#Cc1sc(NCc2cccc(Cl)c2)nc1Cl`?
KB-3-1 tox: inactive; HT1080NT lethal: 23µM*; IL1B secr inh: -17; KB-V1 MDR tox: inconclusive; HT1080 IDH1KD tx: inconclusive

How did CCC1(O)CC2CN(CCc3c([nH]c4ccccc34)C(C(=O)OC)(c3cc4c(cc3OC)N(C=O)C3C(O)(C(=O)OC)C(OC(C)=O)C5(CC)C=CCN6CCC43C65)C2)C1 (stereo not drawn) do in these assays?
KB-3-1 tox: 0.046µM*; HT1080NT lethal: 0.0058µM*; IL1B secr inh: 26; KB-V1 MDR tox: 16µM*; HT1080 IDH1KD tx: inconclusive

How did O=C1CCCN1CCCNc1nc(NCc2cccs2)nc2ccsc12 do in these assays?
KB-3-1 tox: inactive; HT1080NT lethal: inconclusive; IL1B secr inh: -84*; KB-V1 MDR tox: inactive; HT1080 IDH1KD tx: -6%

Results for Cc1ccc(NC(=O)c2ccc(-c3nn(C)c(=O)c4ccccc34)cc2)cc1 ?
KB-3-1 tox: inactive; HT1080NT lethal: 0%; IL1B secr inh: -8; KB-V1 MDR tox: 21µM*; HT1080 IDH1KD tx: 0%

What do the screens show for `COC1=C(C)C(O)=C(C(=O)/C=C/c2ccccc2)C(=O)C1(C)C`?
KB-3-1 tox: inactive; HT1080NT lethal: -9%; IL1B secr inh: inconclusive; KB-V1 MDR tox: inconclusive; HT1080 IDH1KD tx: -1%

How did CC1(C(=O)NS(=O)(=O)c2ccc(F)cc2F)CCN1C(=O)Cc1ccc(Cl)cc1Cl (stereo not drawn) do in these assays?
KB-3-1 tox: inactive; HT1080NT lethal: 18%; IL1B secr inh: 17; KB-V1 MDR tox: inactive; HT1080 IDH1KD tx: 4%

How did CCOc1ccccc1NC(=O)c1ccc(NC(=O)c2ccco2)cc1 do in these assays?
KB-3-1 tox: inactive; HT1080NT lethal: -8%; IL1B secr inh: -58*; KB-V1 MDR tox: inactive; HT1080 IDH1KD tx: -6%

How did CCCn1c(SCC(N)=O)nc2c(c1=O)C1(CCCC1)Cc1ccccc1-2 do in these assays?
KB-3-1 tox: inactive; HT1080NT lethal: 1%; IL1B secr inh: -58*; KB-V1 MDR tox: inactive; HT1080 IDH1KD tx: 7%

Results for C=CC[C@H](CC(=O)NCCO)C(=O)N[C@@H](COC(=O)[C@@H](CC=C)CC(=O)OC(C)(C)C)Cc1c[nH]c2ccccc12 ?
KB-3-1 tox: inactive; HT1080NT lethal: 4%; IL1B secr inh: -2; KB-V1 MDR tox: inactive; HT1080 IDH1KD tx: 10%

Results for COC(=O)c1ccc2nc(-c3ccccc3)c(Cc3ccsc3)n2c1 ?
KB-3-1 tox: inconclusive; HT1080NT lethal: inconclusive; IL1B secr inh: 20; KB-V1 MDR tox: inactive; HT1080 IDH1KD tx: -27%

What do the screens show for `CCCCC1(Br)C(=O)N(c2ccccc2)N(c2ccccc2)C1=O`?
KB-3-1 tox: inactive; HT1080NT lethal: -7%; IL1B secr inh: -1; KB-V1 MDR tox: inconclusive; HT1080 IDH1KD tx: -10%

What do the screens show for `O=C(CN1C(=O)COc2ccc(S(=O)(=O)NC3CCCC3)cc21)NCc1ccccc1Cl`?
KB-3-1 tox: inactive; KB-V1 MDR tox: inactive

What do the screens show for `COc1ccc(OC)c([N+](=O)[O-])c1C(N)=O`?
KB-3-1 tox: inactive; HT1080NT lethal: 18%; IL1B secr inh: 12; KB-V1 MDR tox: inactive; HT1080 IDH1KD tx: 7%

Results for CCN(CC)S(=O)(=O)c1ccc(C(O)=C(C#N)c2nc3ccccc3n2C)cc1 ?
KB-3-1 tox: inconclusive; HT1080NT lethal: -16%; IL1B secr inh: -72*; KB-V1 MDR tox: inactive; HT1080 IDH1KD tx: -6%

How did CCn1c(=O)c2ccccc2n(Cc2cccc([N+](=O)[O-])c2)c1=O do in these assays?
KB-3-1 tox: inactive; HT1080NT lethal: -4%; IL1B secr inh: -50*; KB-V1 MDR tox: inactive; HT1080 IDH1KD tx: -4%

Results for CSc1ncc(Cl)c(C(=O)N(Cc2ccc(C(C)C)cc2)C2CCS(=O)(=O)C2)n1 (stereo not drawn) ?
KB-3-1 tox: inactive; KB-V1 MDR tox: inactive
